Experimental findings from PubChem BioAssay AID463213 (Sanford-Burnham Center for Chemical Genomics, 2010) are described below.

By inhibition is commonly meant the relative decrease from the control value, in per cent.

Screen size: about 7,400 compounds; about 4,100 (55%) were called active. The set was probably picked from earlier hits. Not all results are given here. A number with no mark means an inactive call.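 How the source made its calls: active means inhibition of yeast growth at or above a set limit in either of two repeat tests at 20 µM; inactive means the rest.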

This assay in a line: growth inhibitors of tim10-1 mutant yeast, confirmation, single concentration, luminescence, S. cerevisiae (AID 463213).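 Further: tim10-1 mutant grown at permissive 25 °C to find synthetic lethal compounds; 0% = DMSO yeast wells and 100% = medium wells without yeast.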 The following applies: S. cerevisiae tim10-1 ts strain growth, BacTiter-Glo, 24 h; at 20 µM; active compounds read high.
On to `COC(=O)c1cc(S(=O)(=O)N2CCN(c3cc(C)ccc3C)CC2)c[nH]1`, for which the inhibition was 17.7%. In the case of `COc1ccccc1CSc1ncc(-c2ccc([N+](=O)[O-])cc2)[nH]1` it was 27.1%; in that of `CSC(=S)N/N=C/c1c[nH]c2ccccc12`, 41.7% (active); in that of `COc1ccc(/C=N/Nc2ncnc3sc4c(c23)CCCC4)cc1O`, 17.2%.

Regarding `Cc1ccc(NC(=O)CN2CCC3(O)CCCCC3C2c2ccc3c(c2)OCO3)c(C)c1` (stereo unspecified), the inhibition is 37.5% (active). In the case of `Cc1nn(Cc2ccc(Cl)c(Cl)c2)c(C)c1NC(=O)c1cc(C2CC2)on1` it was 51.2% (active); in that of `Fc1ccc(N2CCN(Cc3cnc(Oc4ccc(Br)cc4)s3)CC2)cc1`, 28.4%.

On to `Fc1ccc(/C=N/Nc2nc(-c3cccnc3)nc3ccccc23)cc1`, for which the inhibition was 33.9% (active).

On to `CCOc1cccc(-c2nn3c(-c4ccccn4)nnc3s2)c1`, for which the inhibition is 39% (active). As to `COc1cccc(-c2cc3nc4c(c(N5CCC6(CC5)OCCO6)n3n2)CCCC4)c1`, the inhibition is -1.05%. In the case of `COc1ccc(-n2cc(-c3ccccc3)c3c(=S)nc[nH]c32)cc1` it was 34.4% (active); in that of `CCCCCC1CCC(c2nnc(SCC(C)=O)o2)CC1` (stereo unspecified), 39.2% (active). In the case of `Cc1ccc(/C(N)=N/OC(=O)COc2ccc(Cl)c(C)c2)cc1` it was 29.1%. The result for `COc1ccccc1C(=O)NC(=S)Nc1ccccc1N1CCCCC1` reads 19.4%; that for `O=C(Oc1c(-c2ccco2)oc2ccccc2c1=O)c1cccnc1`, 42.6% (active).

With `COc1ccc(CCNc2cc(C)nc3c(-c4ccc(Cl)cc4)c(C)nn23)cc1OC`, the inhibition is 24%.

For `O=C(NNc1c2ccccc2nc2ccccc12)c1cc2ccccc2cc1O`, the inhibition was 40.6% (active). Turning to `O=C(/C=C/c1cccs1)c1cc(Cl)ccc1OC(=O)N1CCOCC1`, the inhibition was 48.5% (active).

Consider `Cc1ccc(-c2csc(-c3c[nH]c4ccccc34)n2)cc1`, for which the inhibition is 50.9% (active). In the case of `Cc1cccc(N=Nc2c(O)[nH]c3ccc(F)cc23)c1` it was 51.5% (active); in that of `Cc1[nH]c2ccccc2c1C(=O)COC(=O)c1c(-c2ccccc2)noc1C`, 45.4% (active). The result for `CCC(C)(C)n1nnnc1CN1CCN(c2nc3ccc(C)cc3cc2C#N)CC1` reads 35.2% (active). In the case of `COc1ccc(CS(=O)/C(Cl)=C(/Cl)C(=O)Nc2ccc(OC)nc2)cc1` (stereo unspecified) it was 34.8% (active). Take `Cc1[nH][nH]c(=O)c1C(c1ccc(-c2ccc(Cl)cc2)o1)c1c(C)[nH][nH]c1=O`: the inhibition is 29%. Consider `CCOC(=O)c1c(N)nn(C(=O)c2ccccc2)c1-c1ccccc1`, for which the inhibition is 16.3%. As for `CCOC(=O)C1=C(C)N=c2s/c(=C\C(=O)OC)c(=O)n2C1c1ccc(OC)cc1` (stereo unspecified), the inhibition was 24.7%. The result for `Cc1nc(-c2ccccc2)cn2c1nc1ccccc12` reads 36% (active). Regarding `CSC1=N/C(=C\C=C\c2cccs2)C(=O)S1`, the inhibition is 51.9% (active). In the case of `O=c1c(-c2ccc3c(c2)OCCO3)c(C(F)(F)F)oc2cc(O)cc(O)c12` it was 22.5%. The result for `CC(C)(C)NC(=O)NC(=O)COC(=O)CCC1CCCCC1` reads 37.9% (active); that for `Cc1ccc(N2C(=O)C(Cc3ccccc3)NC2=S)cc1` (stereo unspecified), 16.7%. The result for `FC(F)(F)Oc1ccc(NC(=S)NCc2ccccc2)cc1` reads 47% (active); that for `CSc1nnc2ccc(-c3ccc(C)cc3)nn12`, 24.9%.

As to `O=C(c1cccs1)N(C(=O)c1cccs1)c1ccccn1`, the inhibition was 20.9%.

`Nc1nc(-c2ccccc2)cc(-c2ccccc2)n1`: the inhibition was 10%. With `CC(=O)Nc1ccc(/C=C/C(=O)c2ccccc2)cc1`, the inhibition is 36.3% (active). In the case of `COc1ccc(/C(C)=N/NC(=O)c2ccc3nc[nH]c3c2)cc1` it was -11.2%. The result for `S=c1[nH]c2ccccc2c2ccccc12` reads 7.95%; that for `Clc1ccc(Nc2ccc3ccccc3n2)cc1`, 50.6% (active). In the case of `COc1ccccc1C1SCCN1C(=O)c1ccc([N+](=O)[O-])cc1` (stereo unspecified) it was 15.9%. As to `O=C(COc1ccccc1Cl)N1N=C(c2cccs2)CC1c1ccco1` (stereo unspecified), the inhibition is 27.8%. For `O=C1/C(=C\c2ccccc2Cl)SC(=S)N1CCC(=O)N1CCCc2ccccc21`, the inhibition was 27.6%. As for `Nc1ccccc1SC(C[N+](=O)[O-])c1ccccc1` (stereo unspecified), the inhibition is 47.1% (active). On to `O=c1c(Cl)c(NCc2ccc(F)cc2Cl)cnn1C12CC3CC(CC(C3)C1)C2`, for which the inhibition was 44.2% (active). For the molecule `O=C(Nc1cccc(Cl)c1)c1cncn1-c1ccc(F)cc1`, the inhibition was 33% (active). The result for `O=C1Nc2ccc(Br)cc2/C1=N/N=C/C1=C(N2CCOCC2)C(=C\c2ccccc2)/CC1` reads 59.5% (active); that for `Cc1ccc(OS(=O)Nc2cccc3nccnc23)cc1` (stereo unspecified), 25.4%; that for `N/C(=N\OC(=O)Cc1ccccc1[N+](=O)[O-])c1ccc(Br)cc1`, 55.3% (active).

In the case of `O=C(NCCN1C(=O)S/C(=C\c2cccnc2)C1=O)c1cccc(OC(F)F)c1`, the inhibition was 27.6%. In the case of `Cc1cc(C)c(S(=O)(=O)c2ccccc2)c(OC(=O)c2c(F)cccc2Cl)n1` it was 41.5% (active); in that of `Cc1nonc1C(=O)N/N=C/c1ccc(O)cc1`, 44.9% (active); in that of `Cc1sc2ncnc(SCC(=O)Nc3ccc(CN4CCCC4)cc3)c2c1C`, 23.3%. The result for `Cc1cc(Nc2ccccc2)n(C(=O)c2ccc(N)cc2)n1` reads 39.9% (active); that for `CCOC(=O)c1c(-c2ccccc2)oc2cc(Br)c(O)cc12`, 39.4% (active); that for `COc1cccc(C(=O)Nc2cc3c(cc2Br)OCCCO3)c1`, 9.95%. As to `COc1cc(Cl)c(C)cc1NC(=O)CSc1nnc(-c2ccco2)n1CC(C)C`, the inhibition is 24.4%.

In the case of `CCOC(=O)N1CCC(N2Cc3cccc(C(=O)Nc4c(C)cccc4CC)c3C2=O)CC1`, the inhibition was 16.6%. For `O=S(=O)(Nc1cccc(Oc2ccc(Cl)cc2)n1)c1ccc(F)cc1`, the inhibition is 45% (active). In the case of `CC(C)Cn1c(N)c(C(=O)NCc2cccs2)c2nc3ccccc3nc21` it was 22.4%; in that of `Cc1[nH]n(-c2ccc([N+](=O)[O-])cc2)c(=O)c1C=NCCN1CCN(C(=O)c2ccccc2F)CC1`, 40.4% (active); in that of `CCCCC(O)(CCCC)C(=O)NN(C(=O)CCl)c1ccccc1`, 36.3% (active). In the case of `O=C(/C=C/c1ccc(Cl)cc1Cl)NCc1ccco1` it was 34.4% (active); in that of `COc1ccc(C)cc1Nc1nc(C)nc2c1oc1ccccc12`, 25.5%; in that of `CN1CCN(c2ccccc2NC(=O)COc2ccc(C3CCCCC3)cc2)CC1`, 12.4%.

Take `O=C(CCc1ccc(S(=O)(=O)N2CCOCC2)cc1)Nc1ccc2ccccc2c1`: the inhibition was 28.1%. Turning to `CCn1nccc1C(=O)Nc1ccc(Cl)c(Cl)c1`, the inhibition was 37.8% (active). The result for `Cc1ccccc1OCC(=O)Nc1ccc(N2CCN(C(=O)C(C)C)CC2)c(Cl)c1` reads 66.9% (active). In the case of `Cc1cc(Br)ccc1NC(=O)c1sc2ncn(CC(=O)N3CCN(c4ccccn4)CC3)c(=O)c2c1C` it was -10.2%; in that of `Cc1oc2cc(Br)c(O)c(Br)c2c1C(=O)c1ccccc1`, 36.2% (active); in that of `COc1ccccc1CNC(=O)c1ccc(SC)cc1OC`, 20.9%. With `O=C(Nc1nc(-c2ccco2)c(-c2ccco2)s1)c1ccco1`, the inhibition was 65.9% (active).

`Cc1cccc(NC(=S)Nc2ccc(Cl)c(Cl)c2)c1`: the inhibition is 50.9% (active).

Regarding `CCOc1ccc(C(c2c(C)[nH][nH]c2=O)c2c(C)[nH][nH]c2=O)cc1OCC`, the inhibition was 36.1% (active). In the case of `O=C(c1ccccc1)N1CCC(CC2CC(c3ccc(Cl)cc3)=NO2)(C(=O)NCC2CCCCC2)CC1` (stereo unspecified), the inhibition was 34% (active). The result for `COc1ccc(N2C(=O)CC(Sc3n[nH]c(-c4ccc(C)cc4)n3)C2=O)cc1` (stereo unspecified) reads 24.7%; that for `CCCN(CC1COc2ccccc2O1)C(=S)Nc1ccc(C)cc1` (stereo unspecified), 36.7% (active).
